From PubChem
RORg inh = ROR gamma (mouse) transcription inhibition. P51450. Drosophila S2 Gal4-RORgamma UAS-luciferase reporter, 20 h. Potency, µM (titrated, usually from 53.6 µM), for inactives: at the top dose activity change, negative = inhibition, hits mostly inhibitors. actives 5.4% (n = 310,000). AID 2551; note: potency is the fitted concentration of half-maximal effect; nearly all actives have a fitted effect of over 60% in size
Target sequence (P51450 whole entry, looked up, the tested form may be a part): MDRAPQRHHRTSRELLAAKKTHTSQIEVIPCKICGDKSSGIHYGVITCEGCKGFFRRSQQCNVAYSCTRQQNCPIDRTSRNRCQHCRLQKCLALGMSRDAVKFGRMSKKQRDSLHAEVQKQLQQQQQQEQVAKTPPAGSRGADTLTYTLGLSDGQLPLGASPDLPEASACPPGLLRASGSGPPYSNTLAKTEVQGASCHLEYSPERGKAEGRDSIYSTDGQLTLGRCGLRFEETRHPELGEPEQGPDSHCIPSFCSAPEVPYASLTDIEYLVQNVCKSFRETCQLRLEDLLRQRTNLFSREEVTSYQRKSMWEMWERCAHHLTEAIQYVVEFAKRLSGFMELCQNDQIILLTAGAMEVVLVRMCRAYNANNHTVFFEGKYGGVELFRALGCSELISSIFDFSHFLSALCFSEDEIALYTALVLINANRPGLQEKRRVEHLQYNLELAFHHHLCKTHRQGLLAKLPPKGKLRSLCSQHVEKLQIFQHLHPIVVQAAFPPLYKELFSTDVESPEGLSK
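In this cell-based reporter format, copper sulfate (700 uM final) drives Gal4–ROR gamma fusion expression from a metallothionein promoter in Drosophila Schneider cells; compounds preincubated 1 hr, reporter read after 20 hr at ambient temperature.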
ELG1 DNA repair = blocks ELG1-dependent DNA repair in HEK293T cells; HEK293T ELG1-luciferase reporter, luminescence, 16 h; DNA damage induced by 5-fluorouridine; Potency, µM (top dose mostly 46.1 µM), without a hit: at the highest dose activity change, negative = inhibition, most hits filed as inhibitors; actives 2.3% (n = 330,000); AID 504467; note: potency is the fitted concentration of half-maximal effect; nearly all actives have a fitted effect of over 55% in size
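Step one: seed 2,000 cells per well. Step two: pin-transfer compound or DMSO alongside 5-fluorouridine. Step three: incubate 16 hr, 37 °C, 5% CO2. Step four: add ONE-Glo, wait 30 min, read luminescence.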
DT40 TDP1 no CPT = qHTS for Inhibitors of human tyrosyl-DNA phosphodiesterase 1 (TDP1): qHTS in cells in absence of CPT | AID 686978, 2013 | DT40 Tdp1-/- hTDP1 cells, no CPT, ATP luminescence, 48 h | Potency, µM (highest dose often 46.2 µM), for inactives: at the top dose activity change, negative = growth inhibition, actives largely listed as inhibitors | actives 15% (n = 420,000); note: potency is the fitted concentration of half-maximal effect; nearly all actives have a fitted effect of over 55% in size
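No-CPT arm: Tdp1-/-;hTDP1 DT40 cells (400/well) plus compounds, incubated ≥48 hr at 37 °C. Readout CellTiter-Glo luminescence.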
IL-1B inflam inh = inflammasome signaling inhibition, IL-1 beta readout | THP-1 LPS/ATP IL-1B secretion, AlphaLISA, 16 h; hits give low values | activity change, % at 57.5 µM | actives 4.7% (n = 360,000); in the data active = activity change below about -50%; inconclusive = mostly about -30% to -49%
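THP-1 cells pretreated 1 hr with compounds (up to 57.5 uM final), then stimulated with LPS (250 ng/mL final) plus ATP (1.25 mM final); secreted IL-1B measured by AlphaLISA after 16 hr, decreased signal indicating inhibition.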
DT40 TDP1 CPT = DT40-hTDP1 cell growth loss with CPT; chicken DT40 Tdp1-/-;hTDP1 cells + 20 nM CPT, ATP luminescence, 48 h; Potency, µM (titrated, usually from 46.2 µM), for inactives: at the highest dose activity change, negative = growth inhibition, usual class: inhibitors; actives 12% (n = 420,000); AID 686979; note: potency is the fitted concentration of half-maximal effect; nearly all actives have a fitted effect of over 55% in size
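Chicken DT40 Tdp1-/- cells stably complemented with human TDP1 were seeded at 400 cells/well in medium containing 20 nM camptothecin, exposed to pin-transferred compounds, and grown at 37 °C for at least 48 hr. Viability was read as ATP luminescence.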
VP16 counter = inhibits Gal4-VP16 luciferase reporter, ROR gamma counter-screen; Drosophila S2 Gal4-VP16 UAS-luciferase, luminescence, 20 h; Potency, µM (titrated, usually from 53.6 µM), for the others: at the top dose activity, negative = inhibition, actives largely listed as inhibitors; actives 3.5% (n = 310,000); AID 2546;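 note: Gal4-VP16 expression switched on by copper sulfate through the metallothionein promoter; potency is the fitted concentration of half-maximal effect; nearly all actives have a fitted effect of over 50% in size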
The depositor's hits bear a star; ? = inconclusive; . = no result shown; ! = not active in a repeat; [ ] = dose if it differs, or a comment. Shown are actives, neighbours in structure and some others; about 21% of the full set was active somewhere. Unless noted, calls come from the whole dose curve; as a rule, active = well fitted curve in the direction sought with a large enough effect; inconclusive = small, poorly fitted or top-dose-only effect, or another doubt; inactive = no such curve, though single readings can be large; an effect the other way counts as inactive or inconclusive. % is set by controls: 0 for no effect and ±100 for the full control effect.

SMILES | RORg inh | ELG1 DNA repair | DT40 TDP1 no CPT | IL-1B inflam inh | DT40 TDP1 CPT | VP16 counter
COc1ccc(CC(=O)NNS(=O)(=O)c2cccc([N+](=O)[O-])c2)cc1OC | -25% | 9% | 1% | 21 | -10% | -2%
COc1ccc(-c2cc(C(F)(F)F)nc(SCC(=O)NC(C)c3ccccc3)n2)cc1 (stereo not drawn) | . | . | 15µM* | . | ? | .
COCC(=O)N(C)[C@H]1C[C@H]2c3cc(-c4ccccc4)ccc3CCN2C(=O)[C@H]1[C@H](C)O | . | . | -24% | 11 | 12% | .
Cc1noc(C)c1C(=O)N1CCC2(CCCN(Cc3nccs3)C2)CC1 | 7% | . | -24% | . | -23% | 5%
CCOc1ccc(Nc2cc(C)nc3nncn23)cc1 | . | . | -4% | . | -6% | .
O=C(Nc1nc(-c2ccc(Br)cc2)cs1)c1cccnc1 | -7% | 5% | 6% | -16 | -2% | 3%
CCOc1ccc(NC(=O)c2cc(=O)c3cc(CC)ccc3o2)cc1 | . | . | 10% | . | -3% | .
O=C1CN(C(=O)c2ccc(Br)o2)C(c2ccccc2)c2cc(Cl)ccc2N1 (stereo not drawn) | 29% | 21µM* | ? | -19 | 15µM* | 4%
CCNC(=O)Nc1ccc2c(c1)c(=O)n(C)n2CC=C(C)C | . | . | -5% | 12 | -18% | .
CC(C)C1N=C2c3ccccc3N=C(SCc3cc(=O)n4cc(Cl)ccc4n3)N2C1=O (stereo not drawn) | ? | -12% | 15µM* | 17 | ? | -2%
O=C(CC(=O)c1ccccc1)CC(O)(C=Cc1ccccc1)c1ccccc1 (stereo not drawn) | . | . | 16µM* | -10 | 21µM* | .
CC(=O)Nc1ccc(N=Cc2ccc(OCc3ccccc3)cc2)cc1 | 1% | ? | -21% | 0 | -5% | -15%
CN(c1ccc([N+](=O)[O-])cc1/C=N/NC(=O)COc1ccccc1)C1CCCCC1 | 9%[10 µM] | -11% | 16µM* | -3 | ? | -4%
COc1ccc(N(CC(=O)Nc2cc(Cl)ccc2C)S(=O)(=O)c2c(C)noc2C)cc1 | 1% | ? | 3.7µM* | 32 | 2.9µM* | 5%
Cc1cccc(C)c1Nc1c(-c2ccccc2F)nc2cccc(C)n12 | . | . | -78% | . | 10µM* | .
Cc1ccc(CNc2ccc3nnc(-c4ccccc4)n3n2)cc1 | -7% | 3% | 2.3µM* | 22 | 3.7µM* | 9%
COc1cc(-c2nc3ccc4ccccc4c3c3c2CCC3)cc(OC)c1O | -7% | ? | 16µM* | -4 | 21µM* | ?
COCOCCn1cc(CN2CCS(=O)(=O)N(Cc3ccc(-c4ccc(OC)cc4)cc3)C(C)C2=O)nn1 (stereo not drawn) | . | . | 12µM* | -3 | 21µM* | .
COc1cccc(C(=O)N2CCN(c3ccc(N4CCOCC4)nn3)CC2)c1 | . | ? | -11% | 5 | -1% | .
CN(C)C(=O)N1CCN(C(=O)c2ccco2)CC1 | -36% | 30% | 5% | -9 | 11% | 4%
Cc1ccc(CNC(=S)Nc2cc(C(=O)O)ccc2C)cc1 | 3% | 5% | -30% | 7 | 5% | -12%
Oc1cccc(/C=N/N2CCCCC2)c1O | 20% | ? | ? | -3 | -24% | 28%
O=C(COc1ccc(Cl)cc1)Nc1ccccc1C(=O)NCc1cccnc1 | 0% | -10% | 23µM* | -28 | ? | -3%
COCCN(C(=O)CC1C(=O)NCCN1CC(c1ccccc1)c1ccccc1)C(C)C (stereo not drawn) | -10% | -14% | -1% | -13 | -1% | 4%
COc1ccc(CNc2ncnc3ccc(-c4ccccc4CN(C)C)cc23)c(OC)c1 | -10% | . | 10µM* | . | 21µM* | -11%
SMILES | RORg inh | ELG1 DNA repair | DT40 TDP1 no CPT | IL-1B inflam inh | DT40 TDP1 CPT | VP16 counter
Cc1ccc(NC(=O)CN(C)CC(=O)N(CC(C)C)c2c(N)n(CC(C)C)c(=O)[nH]c2=O)c(C)c1 | . | -5% | 16% | -8 | 0% | .
CC(=O)N1c2ccc(S(=O)(=O)N3CCC(C(=O)Nc4cccc(C)c4C)CC3)cc2CC1C (stereo not drawn) | ? | 19% | -18% | -1 | ? | -8%
COc1ccc(NC(=O)C2(C)Cc3c(-c4ccc(NC(C)=O)cc4)ccnc3O2)cc1OC (stereo not drawn) | . | . | 13µM* | -25 | ? | .
Cc1cc(C)cc(-n2c(SCC(=O)Nc3ccccc3F)nc3c(oc4ccccc43)c2=O)c1 | . | . | 7.3µM* | . | 16µM* | .
COc1cccc(Cn2c(C)c(CNCc3cccc(C)c3)c(C(=O)O)c2C)c1 | . | . | ? | . | -26% | .
COc1ccc(NC(=O)CSc2ccccn2)cc1OC | 3% | . | -2% | -1 | -6% | 14%
Cc1ccc(C2CC(c3ccccc3Cl)n3nc(N)nc3N2)cc1 (stereo not drawn) | -16% | 13% | ? | ? | 21µM* | -6%
COCCNC(=O)C1(C)Cc2c(-c3cccc(C(N)=O)c3)ccnc2O1 (stereo not drawn) | . | . | -19% | 72 | ? | .
NC(=S)COc1ccccc1 | 22µM* | 5% | 0% | 14 | 14% | -19%
O=C(CCc1nc2ccccc2c(=O)[nH]1)Nc1nnc(SCc2ccccc2F)s1 | . | ? | 16µM* | 27 | 13µM* | .
Cc1cc(C(=O)N2CCCC(N3CCN(c4cccc(C(F)(F)F)c4)CC3)C2)no1 (stereo not drawn) | 24% | -7% | 16µM* | -8 | ? | 0%
CNc1nc(NCC2CCCCC2)c2sccc2n1 | . | . | 13µM* | -21 | 13µM* | .
COc1ccc(CNc2ccc(Cl)cc2)cc1Cn1ccnc1 | 15% | -20% | 16µM* | -71* | ? | ?
CCN(C(=O)c1c(C)oc2ncnc(N3CCCCC3)c12)c1cc(C)ccc1C | . | . | 18µM* | . | ? | .
Clc1cccc(-c2ccc(CNCc3ccccn3)o2)c1 | 11µM* | 22% | ? | 4 | ? | ?
O=C(NC1CCCCC1)c1ccc(Cn2c(SCc3ccc(F)cc3)nc3cccnc32)cc1 | . | . | -10% | . | -9% | .
O=C1Nc2ccccc2-c2nnnn2C1N1CCCC1 (stereo not drawn) | . | . | -5% | 51 | 0% | .
